PubChem BioAssay (Tox21)
Inconclusive results are not listed. Where a call stands in place of a potency, no number is given. Calls of active or inactive are those of the source. Unless noted, calls come from the whole dose curve; as a rule, active = well fitted curve in the direction sought with a large enough effect in the repeat runs; inconclusive = weak or mixed curves; inactive = no such curve, though single readings can be large; an effect the other way counts as inactive or inconclusive.

Columns and labels:
[1] = qHTS assay to identify small molecule that activate the aryl hydrocarbon receptor (AhR) signaling pathway - cell viability counter screen (AID 743086); details: HepG2-AhR-luc viability, CellTiter-Fluor, 24 h; series mostly up to 70.3 µM; note: nearly all actives have a fitted effect of over 45% in size; note: potency is the fitted concentration of half-maximal effect
In short: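 HepG2-AhR-luc (HG2L7.5c1) cells, 4000/well, were preincubated 5 h at 37C, exposed to compound in qHTS format for 24 hr at 37C, then given CellTiter-Fluor for 30 min; viability was read as fluorescence in the reporter wells.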

[2] = qHTS assay to identify small molecule antagonists of the peroxisome proliferator-activated receptor gamma (PPARg) signaling pathway - cell viability counter screen (AID 743194); details: PPARg-bla HEK293H viability, CellTiter-Glo luminescence, 17 h, co-treated with 50 nM rosiglitazone; series mostly up to 62.6 µM; note: nearly all actives have a fitted effect of over 55% in size; note: potency is the fitted concentration of half-maximal effect
In short: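 PPARg-UAS-bla HEK293H cells were plated, rested 5 h at 37 C, then treated with compounds plus rosiglitazone (50 nM final) for 17 h at 37 C; viability was then read by CellTiter-Glo luminescence after 30 min at room temperature.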

[3] = target: Peroxisome proliferator-activated receptor delta (Homo sapiens) (UniProt Q03181); assay: qHTS assay to identify small molecule agonists of the peroxisome proliferator-activated receptor delta (PPARd) signaling pathway (AID 743212; calls by dose curve; note: potency is the fitted concentration of half-maximal effect); details: HEK293H PPARd-UAS-bla, beta-lactamase FRET ratio, 17 h; series mostly up to 62.6 µM
In short: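 Beta-lactamase reporter read by fluorescence (LiveBLAzer B/G FRET, 2 h, room temperature). Test agents, in DMSO, incubated at 37 C with PPARd-bla HEK293H cells.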

[4] = qHTS assay to identify small molecule antagonists of the farnesoid-X-receptor (FXR) signaling pathway - cell viability counter screen (AID 743221; active = well fitted cell-killing curve with a large enough effect in the repeat runs, not every such curve was filed as active; note: nearly all actives have a fitted effect of over 50% in size; note: potency is the fitted concentration of half-maximal effect); details: FXR-bla HEK293T viability, CellTiter-Glo luminescence, 16 h; series mostly up to 62.6 µM
In short: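 Cytotoxicity counter screen run in the FXR-bla reporter wells: HEK 293T cells exposed to compound with 50 uM (final) chenodeoxycholic acid for 16 h, 37 C, then viability measured by CellTiter-Glo luminescence after 30 min, room temperature.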

[5] = target: Peroxisome proliferator-activated receptor gamma (Homo sapiens) (UniProt P37231); assay: qHTS assay to identify small molecule agonists of the peroxisome proliferator-activated receptor gamma (PPARg) signaling pathway (AID 743094; active = well fitted activation curve with a large enough effect in the signal ratio in the repeat runs, not every such curve was filed as active; the % refers to the signal ratio); details: HEK293H PPARg-UAS-bla, beta-lactamase FRET ratio, 17 h; series mostly up to 57 µM
In short: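 Agonist activity was taken from a beta-lactamase reporter (FRET substrate, 1 h at room temperature) in HEK293H cells carrying a PPARg UAS-bla construct. Compounds in DMSO were incubated 17 h at 37C after a 5 h cell pre-incubation.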

[6] = qHTS assay for small molecule agonists of the antioxidant response element (ARE) signaling pathway (AID 743202; active = well fitted activation curve with a large enough effect in the signal ratio in the repeat runs, not every such curve was filed as active; the % refers to the signal ratio; note: potency is the fitted concentration of half-maximal effect); details: HepG2 ARE-bla reporter, beta-lactamase FRET, 16 h; series mostly up to 73.3 µM
In short: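 Following a 16 h, 37 C exposure of reporter HepG2 cells (ARE-driven beta-lactamase, 2,000 cells/well) to compounds, FRET substrate was applied for 2 h at room temperature and fluorescence intensity recorded.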

[7] = qHTS assay for small molecule agonists of the antioxidant response element (ARE) signaling pathway - cell viability counter screen (AID 743203; calls by dose curve; note: nearly all actives have a fitted effect of over 55% in size; note: potency is the fitted concentration of half-maximal effect); details: ARE-bla HepG2 viability, CellTiter-Glo luminescence, 16 h; series mostly up to 73.3 µM
In short: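 Viability counter screen: CellTiter-Glo luminescence, read after 30 min at room temperature, in ARE-bla HepG2 wells. Compound exposure lasted 16 h at 37C/5% CO2, following a 5 h pre-incubation of the cells after plating.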

[8] = qHTS assay for small molecule activators of the heat shock response signaling pathway - cell viability counter screen (AID 743209); details: HSE-bla HeLa viability, CellTiter-Glo luminescence, 5 h; series mostly up to 62.6 µM; note: nearly all actives have a fitted effect of over 50% in size; note: potency is the fitted concentration of half-maximal effect
In short: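 Cytotoxicity counter screen run in the same wells as the heat-shock bla reporter assay: HeLa HSE-bla cells, 5 h compound exposure at 37 C, viability read by CellTiter-Glo luminescence.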

[9] = qHTS assay to identify small molecule agonists of the farnesoid-X-receptor (FXR) signaling pathway - cell viability counter screen (AID 743218); details: FXR-bla HEK293T viability, CellTiter-Glo luminescence, 16 h; series mostly up to 62.6 µM; note: nearly all actives have a fitted effect of over 45% in size; note: potency is the fitted concentration of half-maximal effect
In short: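 Viability counter screen in the same wells: CellTiter-Glo luminescence, 30 min room-temperature incubation, measured after the beta-lactamase read. Cells were GeneBLAzer FXR-UAS-bla HEK 293T, compound-treated 16 h at 37C.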

[10] = target: Vitamin D3 receptor (Homo sapiens) (UniProt P11473); assay: qHTS assay to identify small molecule agonists of the vitamin D receptor (VDR) signaling pathway (AID 743222; calls by dose curve); details: HEK293T VDR-UAS-bla, beta-lactamase FRET ratio, 16 h; series mostly up to 63.5 µM
In short: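 Agonist mode, beta-lactamase reporter: fluorescence from LiveBLAzer B/G FRET substrate (2 h, room temperature) read after 16 h compound treatment at 37 C of VDR-bla cells, which were pre-incubated 4 h after seeding.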

[11] = qHTS assay to identify small molecule agonists of the peroxisome proliferator-activated receptor delta (PPARd) signaling pathway - cell viability counter screen (AID 743211); details: PPARd-bla HEK293H viability, CellTiter-Glo luminescence, 17 h; series mostly up to 62.6 µM; note: nearly all actives have a fitted effect of over 55% in size; note: potency is the fitted concentration of half-maximal effect
In short: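 Viability was measured as CellTiter-Glo luminescence (30 min, room temperature) in the same wells as the beta-lactamase readout. GeneBLAzer PPARd UAS-bla HEK293H cells received compound after 5 h plating and were incubated 17 h at 37 C.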

[12] = target: Peroxisome proliferator-activated receptor delta (Homo sapiens) (UniProt Q03181); assay: qHTS assay to identify small molecule antagonists of the peroxisome proliferator-activated receptor delta (PPARd) signaling pathway (AID 743215; active = well fitted inhibition curve with a large enough effect in the signal ratio in the repeat runs, not every such curve was filed as active; the % refers to the signal ratio;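 note: cells stimulated with agonist L165041 at 300 nM final during compound exposure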; note: potency is the fitted concentration of half-maximal effect); details: HEK293H PPARd-UAS-bla, beta-lactamase FRET ratio, antagonist, 17 h; series mostly up to 62 µM
In short: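 Agonist L165041 (300 nM final) added with compound to PPARd-bla HEK293H UAS-bla reporter cells; 17 h incubation at 37 C. Read-out: LiveBLAzer FRET substrate, 2 h at room temperature, fluorescence intensity.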

[13] = qHTS assay to identify small molecule antagonists of the peroxisome proliferator-activated receptor delta (PPARd) signaling pathway - cell viability counter screen (AID 743213); details: PPARd-bla HEK293H viability, CellTiter-Glo luminescence, 17 h; series mostly up to 62 µM; note: nearly all actives have a fitted effect of over 50% in size; note: potency is the fitted concentration of half-maximal effect
In short: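 Same-well viability: cells pre-incubated 5 h, dosed with compound plus 300 nM L165041, kept 17 h at 37 C, FRET substrate 2 h RT, then CellTiter-Glo 30 min RT and luminescence.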

[14] = target: Bile acid receptor (Homo sapiens) (UniProt Q96RI1); assay: qHTS assay to identify small molecule agonists of the farnesoid-X-receptor (FXR) signaling pathway (AID 743220; active = well fitted activation curve with a large enough effect in the signal ratio in the repeat runs, not every such curve was filed as active; the % refers to the signal ratio); details: HEK293T FXR-UAS-bla, beta-lactamase FRET ratio, 16 h; series mostly up to 62.6 µM
In short: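 FXR-UAS-bla HEK 293T cells carrying a UAS-driven beta-lactamase reporter were plated for 5 h at 37C/5% CO2, then exposed to DMSO-dissolved Tox21 10K compounds for 16 h at 37C. A LiveBLAzer B/G FRET substrate was loaded for 2 h at room temperature before fluorescence reading.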

[15] = target: Peroxisome proliferator-activated receptor gamma (Homo sapiens) (UniProt P37231); assay: qHTS assay to identify small molecule antagonists of the peroxisome proliferator-activated receptor gamma (PPARg) signaling pathway (AID 743191; calls by dose curve; note: nearly all actives have a fitted effect of over 30% in size; note: potency is the fitted concentration of half-maximal effect); details: HEK293H PPARg-UAS-bla, beta-lactamase ratio, antagonist, 17 h; series mostly up to 62.6 µM
In short: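 GeneBLAzer PPARg UAS-bla HEK293H cells carrying a UAS-driven beta-lactamase reporter were plated at 3000 cells/well, preincubated 5 h at 37C, then given compound for 17 h at 37C; LiveBLAzer B/G FRET substrate was read after 1 h at room temperature.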

[16] = qHTS assay for small molecule activators of the heat shock response signaling pathway (AID 743210; active = well fitted activation curve with a large enough effect in the signal ratio in the repeat runs, with a control signal flat, not every such curve was filed as active; the % refers to the signal ratio; note: potency is the fitted concentration of half-maximal effect); details: HeLa HSE-bla reporter, beta-lactamase ratio, 5 h; series mostly up to 62.6 µM
In short: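 Heat shock element–beta-lactamase HeLa reporter cells; qHTS with compounds for 5 h at 37 C; detection by FRET substrate fluorescence after 2.5 h at RT.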

[17] = target: Vitamin D3 receptor (Homo sapiens) (UniProt P11473); assay: qHTS assay to identify small molecule antagonists of the vitamin D receptor (VDR) signaling pathway (AID 743223; active = well fitted inhibition curve with a large enough effect in the signal ratio in the repeat runs, not every such curve was filed as active; the % refers to the signal ratio); details: VDR-UAS-bla HEK293T, beta-lactamase FRET ratio, 16 h; series mostly up to 61 µM
In short: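 Antagonist mode: compound added to VDR-bla cells alongside agonist 1alpha,25-dihydroxyvitamin D3 (3 nM final), incubation 16 h at 37C. Read-out is LiveBLAzer FRET fluorescence, 2 h at room temperature.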

[18] = target: Bile acid receptor (Homo sapiens) (UniProt Q96RI1); assay: qHTS assay to identify small molecule antagonists of the farnesoid-X-receptor (FXR) signaling pathway (AID 743217; active = well fitted inhibition curve with a large enough effect in the signal ratio in the repeat runs, not every such curve was filed as active; the % refers to the signal ratio); details: HEK293T FXR-UAS-bla, beta-lactamase ratio, CDCA-stimulated, 16 h; series mostly up to 62.6 µM
In short: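 Antagonist mode: chenodeoxycholic acid at 50 uM final stimulates a UAS-driven beta-lactamase reporter in HEK 293T FXR-bla cells during 16 h, 37C compound exposure. Read-out is FRET substrate fluorescence after 2 h at room temperature.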

Sequence of Vitamin D3 receptor (Homo sapiens) (P11473 whole entry, looked up): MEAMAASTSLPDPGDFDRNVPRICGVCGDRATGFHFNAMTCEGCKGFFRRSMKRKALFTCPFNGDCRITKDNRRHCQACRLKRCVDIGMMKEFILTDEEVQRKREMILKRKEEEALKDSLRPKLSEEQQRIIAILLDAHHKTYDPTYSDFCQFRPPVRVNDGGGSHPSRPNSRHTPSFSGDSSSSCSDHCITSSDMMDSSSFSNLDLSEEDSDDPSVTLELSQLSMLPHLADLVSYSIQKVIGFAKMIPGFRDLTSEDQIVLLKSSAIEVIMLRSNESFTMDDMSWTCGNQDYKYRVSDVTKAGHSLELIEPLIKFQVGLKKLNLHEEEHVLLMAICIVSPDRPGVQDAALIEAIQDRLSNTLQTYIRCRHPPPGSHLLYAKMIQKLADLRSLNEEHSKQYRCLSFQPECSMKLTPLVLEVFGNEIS
Sequence of Peroxisome proliferator-activated receptor gamma (Homo sapiens) (P37231 whole entry, looked up): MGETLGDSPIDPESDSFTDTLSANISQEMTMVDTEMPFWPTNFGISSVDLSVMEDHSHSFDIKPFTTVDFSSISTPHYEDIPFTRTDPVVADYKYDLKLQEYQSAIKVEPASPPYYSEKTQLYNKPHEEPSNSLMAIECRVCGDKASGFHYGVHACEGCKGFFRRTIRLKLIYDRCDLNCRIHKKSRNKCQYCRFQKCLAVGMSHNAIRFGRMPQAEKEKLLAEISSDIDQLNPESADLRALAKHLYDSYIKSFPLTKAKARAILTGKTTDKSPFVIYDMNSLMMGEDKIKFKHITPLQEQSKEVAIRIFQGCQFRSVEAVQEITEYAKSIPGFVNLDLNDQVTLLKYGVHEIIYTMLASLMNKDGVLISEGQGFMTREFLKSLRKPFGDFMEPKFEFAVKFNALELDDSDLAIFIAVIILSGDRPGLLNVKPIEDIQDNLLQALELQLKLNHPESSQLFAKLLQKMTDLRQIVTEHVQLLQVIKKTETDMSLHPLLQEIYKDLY
Sequence of Peroxisome proliferator-activated receptor delta (Homo sapiens) (Q03181 whole entry, looked up): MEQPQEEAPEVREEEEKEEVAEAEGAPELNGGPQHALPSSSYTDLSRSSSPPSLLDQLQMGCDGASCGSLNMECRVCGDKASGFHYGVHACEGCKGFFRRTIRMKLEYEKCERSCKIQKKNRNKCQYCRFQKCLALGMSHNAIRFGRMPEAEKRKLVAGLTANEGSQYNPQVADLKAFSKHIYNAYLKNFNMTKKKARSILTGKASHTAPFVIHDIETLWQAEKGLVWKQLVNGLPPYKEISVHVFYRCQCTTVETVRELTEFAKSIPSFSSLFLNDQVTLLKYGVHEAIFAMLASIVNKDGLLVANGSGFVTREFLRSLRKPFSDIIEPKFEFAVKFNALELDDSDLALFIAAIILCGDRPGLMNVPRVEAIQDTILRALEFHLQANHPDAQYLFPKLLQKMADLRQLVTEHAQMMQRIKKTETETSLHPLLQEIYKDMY
Sequence of Bile acid receptor (Homo sapiens) (Q96RI1 whole entry, looked up): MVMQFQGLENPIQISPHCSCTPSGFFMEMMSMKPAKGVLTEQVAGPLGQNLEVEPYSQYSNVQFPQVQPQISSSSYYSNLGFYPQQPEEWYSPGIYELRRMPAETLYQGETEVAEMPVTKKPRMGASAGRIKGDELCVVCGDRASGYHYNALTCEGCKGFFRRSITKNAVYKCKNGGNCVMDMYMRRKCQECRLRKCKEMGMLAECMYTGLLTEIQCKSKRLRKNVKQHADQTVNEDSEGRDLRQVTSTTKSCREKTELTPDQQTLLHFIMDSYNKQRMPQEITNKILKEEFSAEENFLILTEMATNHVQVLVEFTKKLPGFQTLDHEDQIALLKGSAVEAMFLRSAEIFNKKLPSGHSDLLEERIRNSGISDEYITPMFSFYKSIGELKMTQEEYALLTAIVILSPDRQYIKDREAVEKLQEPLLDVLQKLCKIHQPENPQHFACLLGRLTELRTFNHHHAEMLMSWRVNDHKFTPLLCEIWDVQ

Compound: CCCCC(CC)COC(=O)c1ccccc1C(=O)O (stereo not given)
- Potency [1]: inactive
- Potency [2]: inactive
- Potency [3]: 49.9 µM (active)
- Potency [4]: inactive

Compound: O=C(Nc1cccc([N+](=O)[O-])c1)c1cc2ccccc2cc1O
- Potency [5]: inactive
- Potency [2]: 0.195 µM (active)
- Potency [6]: 1.72 µM (active)
- Potency [7]: inactive
- Potency [8]: inactive
- Potency [3]: inactive
- Potency [9]: inactive
- Potency [10]: inactive

Compound: Cc1[nH]nc2c1N=C(c1ccccc1Cl)c1cc([N+](=O)[O-])ccc1N2
- Potency [1]: 48.6 µM (active)
- Potency [2]: 38.9 µM (active)
- Potency [7]: 15.4 µM (active)
- Potency [8]: 15.5 µM (active)
- Potency [11]: 5.49 µM (active)
- Potency [3]: inactive
- Potency [12]: 24.5 µM (active)
- Potency [9]: 24.5 µM (active)

Compound: CCOC(=O)c1nc(C(Cl)(Cl)Cl)n(-c2ccc(Cl)cc2Cl)n1
- Potency [1]: 61.1 µM (active)
- Potency [5]: inactive
- Potency [7]: 24.3 µM (active)
- Potency [11]: 54.9 µM (active)
- Potency [13]: 49 µM (active)
- Potency [14]: inactive
- Potency [10]: inactive

Compound: CN(C)CCCOC1(Cc2ccccc2)CCCCCC1
- Potency [15]: inactive
- Potency [2]: inactive
- Potency [7]: inactive
- Potency [8]: inactive
- Potency [16]: inactive
- Potency [11]: inactive
- Potency [3]: inactive
- Potency [13]: inactive
- Potency [12]: inactive
- Potency [4]: inactive
- Potency [10]: inactive
- Potency [17]: inactive

Compound: O=C(Oc1ccccc1)c1ccccc1C(=O)Oc1ccccc1
- Potency [1]: inactive
- Potency [2]: inactive
- Potency [7]: inactive
- Potency [8]: inactive
- Potency [11]: inactive
- Potency [3]: inactive
- Potency [12]: inactive
- Potency [9]: inactive
- Potency [4]: inactive

Compound: O=C(N/N=C/c1ccccc1O)c1ccncc1
- Potency [2]: inactive
- Potency [12]: 2.11 µM (active)
- Potency [9]: inactive
- Potency [14]: inactive
- Potency [4]: inactive

Compound: CCCCCOc1ccccc1/C(=C\SC)n1ccnc1
- Potency [15]: 29.8 µM (active)
- Potency [2]: inactive
- Potency [8]: inactive
- Potency [13]: inactive

Compound: Cc1cc(=O)oc2cc(N(C)C)ccc12
- Potency [2]: inactive
- Potency [7]: inactive
- Potency [8]: inactive
- Potency [16]: 34.7 µM (active)
- Potency [11]: inactive
- Potency [13]: inactive
- Potency [9]: inactive
- Potency [4]: inactive

Compound: O=c1cccccc1O
- Potency [1]: inactive
- Potency [2]: inactive
- Potency [7]: inactive
- Potency [3]: inactive
- Potency [18]: inactive
- Potency [9]: inactive
- Potency [14]: inactive
- Potency [4]: inactive
- Potency [17]: inactive

Compound: CC(C)C(C)(C)C(C)(C)C(C)(C)S
- Potency [8]: inactive

Compound: NC(=O)C1(N2CCCCC2)CCN(CCCN2c3ccccc3CCc3ccc(Cl)cc32)CC1
- Potency [2]: 29.8 µM (active)
- Potency [7]: 16.8 µM (active)
- Potency [11]: 11.9 µM (active)
- Potency [13]: 18.8 µM (active)
- Potency [12]: 29.8 µM (active)
- Potency [9]: 11.9 µM (active)
- Potency [4]: 29.8 µM (active)

Compound: C/C(=C(/OCCOc1ccc(Cl)cc1)c1ccc(Cl)cc1Cl)n1ccnc1
- Potency [15]: inactive
- Potency [7]: 42.2 µM (active)
- Potency [8]: inactive
- Potency [3]: inactive
- Potency [13]: inactive
- Potency [9]: inactive
- Potency [4]: inactive
- Potency [10]: inactive
- Potency [17]: inactive

Compound: COc1cccc(N)c1
- Potency [1]: inactive
- Potency [7]: inactive
- Potency [8]: inactive
- Potency [16]: inactive
- Potency [11]: inactive
- Potency [18]: inactive
- Potency [14]: inactive
- Potency [4]: inactive
- Potency [17]: inactive
